± gives the standard deviation of the averaged measurements. In all, about 3,800 compounds were measured (“cell shape (eccentricity) Z-score vs DMSO control”: median about 1.1, lowest 2% from about -4.7 on). The sample as a whole holds a higher share of the lowest values than the screen did.
These compounds were tested on human monocyte-derived macrophages (M0) (assay: cell shape (eccentricity) Z-score vs DMSO control; higher = more elongated, M2-like morphology). Details: 20 µM; 24 h; macrophage state: M0 (M-CSF).

Going from CC#CCOC(=O)c1c(C)nc2sc3c(c2c1N)CCC(O)C3 (stereo unspecified) to Cc1c(-c2ccnc(Nc3ccc(N4CCNCC4)cc3)n2)sc(=O)n1C, the “cell shape (Z-score)” value rises from -0.105 to 9.91.

First: C[C@@H]1O[C@@H](Oc2ccc(-c3coc4cc(O[C@@H]5O[C@@H](C)[C@H](O)[C@@H](O)[C@H]5O)cc(O)c4c3=O)cc2)[C@H](O)[C@H](O)[C@H]1O
Second: COc1cc(OC2OC(COC3OCC(O)(CO)C3O)C(O)C(O)C2O)c2c(-c3ccc(O)c(O)c3)cc(=O)oc2c1 (stereo unspecified)
The “cell shape (Z-score)” value of the first is lower: -0.632 for the first, -0.273 for the second.

Going from c1ccc(COCCCc2cnc[nH]2)cc1 to O=C(O)CCCc1ccccc1, the “cell shape (Z-score)” value falls from 2.2 to 0.59.

Going from O=C(CCCc1ccc(-c2ccccc2F)cc1)Nc1ccc(O)cc1 to O=C(O)Cc1nn(Cc2ccc(Br)cc2F)c(=O)c2ccccc12, the “cell shape (Z-score)” value falls from -4.74 to -4.79.

Going from Cc1c(Cl)cccc1Nc1ccccc1C(=O)O to O=C(O)c1ccccc1Nc1ccccc1, the “cell shape (Z-score)” value rises from 1.66 to 2.81.

Compared with COc1ccc(S(=O)(=O)N(C(C)=O)c2ccccc2/C=C/c2cc[n+]([O-])cc2)cc1, COc1cc(C)c2c(=O)cc(-c3ccccc3)oc2c1 is higher in “cell shape (Z-score)” value: -4.1 for the first, 1.41 for the second.

First: CC(=O)OCC(=O)[C@@]1(O)CCC2C3CCC4=CC(=O)CC[C@]4(C)C3C(=O)C[C@@]21C (stereo partly specified)
Second: CCC(=O)OCC1=CCCC2C1(C)CCC(C)C2(C)CCC(C)CC(=O)O (stereo unspecified)
The “cell shape (Z-score)” value of the first is lower: -0.245 for the first, 0.255 for the second.

Going from C=C1CCC2(C(=O)OC3OC(CO)C(O)C(O)C3O)CCC3(C)C(=CCC4C5(C)CC(O)C(OC6OCC(O)C(O)C6OC6OC(CO)C(O)C(O)C6O)C(C)(CO)C5CCC43C)C2C1 (stereo unspecified) to C=C1[C@@H](C2=CC(=O)OC2)CC[C@@]2(O)[C@@H]1CC1[C@H]2CC[C@@H]2C[C@@H](O[C@H]3O[C@@H](C)[C@@H](O[C@@H]4O[C@H](CO[C@@H]5O[C@H](CO)[C@@H](O)[C@H](O)[C@H]5O)[C@@H](O)[C@H](O)[C@H]4O)[C@H](OC)[C@H]3O)CC[C@]12C (stereo partly specified), the “cell shape (Z-score)” value falls from 0.275 to -4.99.

First: C=C(COC(=O)C(C)C)C1Oc2cc(C(C)=O)ccc2C1OC(=O)C(C)C (stereo unspecified)
Second: CCOC(=O)C1C(=O)C(=O)Nc2ccccc21 (stereo unspecified)
The “cell shape (Z-score)” value of the first is lower: 1.56 for the first, 2.09 for the second.

First: Cc1cc(C)c(CNC(=O)c2cc(-c3ccc(N4CCNCC4)nc3)cc3c2cnn3C(C)C)c(=O)[nH]1
Second: COc1cc(C(=O)N2CCC(N3CCN(C)CC3)CC2)ccc1Nc1ncc2c(n1)N(C)c1ccccc1C(=O)N2C
The “cell shape (Z-score)” value of the first is lower: 3.48 for the first, 8.88 for the second.

Compared with CC(Cc1ccc(O)c(O)c1)(NN)C(=O)O (stereo unspecified), COC(CCc1ccc(O)c(O)c1)CC(=O)CCc1ccc(O)c(O)c1 (stereo unspecified) is higher in “cell shape (Z-score)” value: -0.173 for the first, 1.18 for the second.

Compared with C=C1C(=O)O[C@@H]2[C@H]3C(=C)[C@@H](O[C@@H]4O[C@H](CO)[C@@H](O)[C@H](O)[C@H]4O)C[C@H]3C(=C)C[C@@H](O)[C@@H]12, C=C(C(=O)O[C@H]1CC=C(C)C[C@H](O)[C@H]2[C@H](C)C(=O)O[C@@H]2/C=C/1C)[C@@H]1CCC(=C)[C@@H]2C[C@H](O[C@@H]3O[C@H](CO[C@H]4OC[C@](O)(CO)[C@H]4O)[C@@H](O)[C@H](O)[C@H]3O)C(=C)[C@@H]2C1 is lower in “cell shape (Z-score)” value: 2.36 for the first, -4.65 for the second.

Compared with COc1cc(O[C@@H]2O[C@H](CO[C@H]3OC[C@](O)(CO)[C@H]3O)[C@@H](O)[C@H](O)[C@H]2O)cc(OC)c1OC, CO[C@@H]1CC(OC2CCC3(C)C(CCC45CCC(C6=CC(=O)OC6)C(C)(CCC43)C5=O)C2)O[C@H](C)[C@@H]1O[C@@H]1O[C@H](CO[C@@H]2O[C@H](CO)[C@@H](O)[C@H](O)[C@H]2O)[C@@H](O)[C@H](O)[C@H]1O (stereo partly specified) is higher in “cell shape (Z-score)” value: 1.07 for the first, 1.71 for the second.

First: O=C(c1ccc(Nc2nccc(-c3cc4ccccc4s3)n2)cc1)N1CCC(N2CCCC2)CC1
Second: COC(=O)C1=C(C)NC(C)=C(C(=O)OCCCN2CCC(c3ccccc3)(c3ccccc3)CC2)[C@H]1c1cccc([N+](=O)[O-])c1
The “cell shape (Z-score)” value of the first is lower: -4.98 for the first, 1.82 for the second.

Compared with CC[N+](CC)(CC(=O)Nc1c(C)cccc1C)Cc1ccccc1, CC[N+](C)(CC)CC(=O)Nc1c(C)cccc1C is lower in “cell shape (Z-score)” value: 1.74 for the first, -0.632 for the second.

Compared with Cc1cccc(C)c1NC(=O)C[N+](C)(C)C, Cc1cc(=O)oc2c(O)c(O)ccc12 is higher in “cell shape (Z-score)” value: -4.98 for the first, 1.41 for the second.

Compared with Cc1cc2cc3c(C)cc(=O)oc3c(C)c2o1, COc1ccc2c(C)cc(=O)oc2c1 is higher in “cell shape (Z-score)” value: -4.76 for the first, 4.64 for the second.

Compared with COc1cc(O)c(C(=O)c2c(O)cc(C)cc2O)c(C(=O)O)c1, CCOc1cc(/C=C(/C#N)C(N)=O)cc(CSc2ccccc2)c1O is higher in “cell shape (Z-score)” value: 1.14 ± 0.29 for the first, 2.62 for the second.

Going from COC1CC(O[C@H]2CC[C@]3(C)C4CC[C@@]5(C)C(=O)[C@]4(CC[C@@H]3C2)CC[C@@H]5C2=CC(=O)OC2)OC(C)C1OC1OC(COC2OC(CO)C(O)C(O)C2O)C(O)C(O)C1O (stereo partly specified) to CN1CCN(CCOc2cc(OC3CCOCC3)c3c(Nc4c(Cl)ccc5c4OCO5)ncnc3c2)CC1, the “cell shape (Z-score)” value rises from 0.241 to 5.59.

Compared with C[C@@H](C1=C(CCN(C)C)Cc2ccccc21)c1ccccn1, CC(C)n1cnc2c(NCc3ccccc3O)nc(NCCCO)nc21 is higher in “cell shape (Z-score)” value: 1.35 for the first, 3.13 for the second.

With O=C(O)Cc1nn(Cc2nc3cc(C(F)(F)F)ccc3s2)c(=O)c2ccccc12 the “cell shape (Z-score)” value was 1.57.

— the supplement of paper PMC7858590
